Bioassay records (PubChem)
L3MBTL1 block: inhibitors of human L3MBTL1. Potency, µM (titrated, usually from 57.1 µM), for the others: at the top dose activity, negative = inhibition, most hits filed as inhibitors. AlphaScreen L3MBTL1–H3K9me1 peptide binding. hit rate 0.66% among 230,000. Q9Y468; further: nearly all actives have a fitted effect of over 60% in size
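First, the protein-peptide complex forms for 30 min at room temperature (L3MBTL1 50 nM, biotinylated H3K9me1 peptide 75 nM). Next, compounds are pin-transferred and incubated 30 min. Finally, AlphaScreen beads are added and read after 30 min.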
RECQ1 inh-1: blocks DNA unwinding by human RECQ1; P46063; RECQ1 DNA unwinding, red fluorescence kinetic read; Potency, µM (highest dose often 57.3 µM), for inactives: at the highest dose activity, negative = inhibition, most hits filed as inhibitors; hit rate 0.54% among 240,000; AID 2549;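 further: plate controls were vehicle for no effect and no enzyme for full effect; nearly all actives have a fitted effect of over 30% in size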
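RECQ1T1 50 nM; forked duplex (20 bp + 30-nt ss tails) 200 nM, ATP 2 mM final; pH 8.0, 2 mM MgCl2, 2.5 ug/ml poly(dI-dC); 15 min compound preincubation; discontinuous kinetic read over 2 h at RT.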
KAT2A inh: blocks human GCN5L2 histone acetyltransferase | Potency, µM (titrated, usually from 58.9 µM), for inactives: top-dose activity change, negative = inhibition, most hits filed as inhibitors | hit rate 0.21% among 390,000 | AID 504327 | Q92830 | GCN5L2 HAT assay, ThioGlo1 CoA-SH fluorescence
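qHTS, 1536-well. 20nM enzyme, pH 7.5 HEPES/EDTA/Tween-20 buffer; 15 min compound preinc., RT. Start: 75uM H3(1-25), 70uM AcCoA, 50uM ThioGlo1. Read Ex340/Em540 at t=0 (autofluorescence flag) and t=20 min.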
BLM helicase inh: blocks DNA unwinding by human BLM helicase; recombinant BLM DNA unwinding, fluorescence dequenching; Potency, µM (doses to about 56.1 µM), inactives show at the top dose activity change, negative = inhibition, usual class: inhibitors; hit rate 0.2% among 350,000; AID 2528;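 further: plate controls were vehicle for no effect and no enzyme for full effect; nearly all actives have a fitted effect of over 35% in size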
JMJD2E inh: JMJD2E (human) inhibition; JMJD2E catalytic domain, FDH-coupled NADH fluorescence (FDH is formaldehyde dehydrogenase); B2RXH2; Potency, µM (highest dose often 57.1 µM), without a hit: at the highest dose activity change, negative = inhibition, most hits filed as inhibitors; hit rate 1.6% among 230,000; active means well fitted inhibition curve with a large enough effect, not every such curve was filed as active; inconclusive means small, poorly fitted or top-dose-only effect, or another doubt; inactive means no such curve, though single readings can be large or run the other way;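 further: 0% = wells with enzyme and -100% = buffer wells without enzyme; nearly all actives have a fitted effect of over 50% in size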
Target sequence (B2RXH2 1-337 limits assumed): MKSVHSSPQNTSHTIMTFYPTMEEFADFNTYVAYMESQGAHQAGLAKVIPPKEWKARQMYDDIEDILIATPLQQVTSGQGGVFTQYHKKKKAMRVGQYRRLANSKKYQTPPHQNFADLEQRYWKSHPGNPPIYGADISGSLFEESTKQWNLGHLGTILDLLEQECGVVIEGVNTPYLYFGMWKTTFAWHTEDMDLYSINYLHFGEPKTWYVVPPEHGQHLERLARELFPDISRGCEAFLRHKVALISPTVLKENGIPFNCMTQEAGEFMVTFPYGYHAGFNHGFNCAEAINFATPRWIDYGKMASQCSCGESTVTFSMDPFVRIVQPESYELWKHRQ
APE1 inh: inhibitors of human APE1 endonuclease | Potency, µM (top dose mostly 65.8 µM), inactives show at the top dose activity change, negative = inhibition, actives largely listed as inhibitors | P27695 | hit rate 0.35% among 350,000 | recombinant APE1, TAMRA/BHQ-2 abasic DNA cleavage fluorescence;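 further: plate controls were vehicle for no effect and reference inhibitor for full effect; nearly all actives have a fitted effect of over 55% in size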
Target sequence (P27695 whole entry, looked up): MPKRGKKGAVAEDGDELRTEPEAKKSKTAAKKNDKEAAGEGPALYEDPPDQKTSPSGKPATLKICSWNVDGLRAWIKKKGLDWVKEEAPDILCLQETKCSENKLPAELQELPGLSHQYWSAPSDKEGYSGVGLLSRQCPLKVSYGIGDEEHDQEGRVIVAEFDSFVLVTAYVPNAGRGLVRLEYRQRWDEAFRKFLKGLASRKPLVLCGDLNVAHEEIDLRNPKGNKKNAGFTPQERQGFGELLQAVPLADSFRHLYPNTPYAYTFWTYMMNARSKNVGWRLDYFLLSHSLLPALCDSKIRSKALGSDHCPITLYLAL
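Substrate: short duplex with […] THF abasic site, 5'-TAMRA and 3'-BHQ-2, 50 nM final. APE1 at 0.75 nM, preincubated 15 min RT with compound. Fluorescence increase from first to third read measured activity.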
RECQ1 conf: confirmation of human RECQ1 helicase inhibitors | shares compounds with RECQ1 inh-1 | RECQ1 helicase DNA unwinding, fluorescence | Potency, µM (doses to about 229 µM), for the others: at the highest dose activity change, negative = inhibition, hits mostly inhibitors | hit rate 28% among 610; further: nearly all actives have a fitted effect of over 45% in size
RECQ1 ADP FP: counter-screen for RECQ1 inhibitors: ADP displacement | shares compounds with RECQ1 inh-1 | hit rate 27% among 530 | ADP fluorescence polarization displacement counterscreen | Potency, µM (doses to about 228 µM), for the others: top-dose activity change, negative = inhibition, hits mostly inhibitors | AID 2711; further: nearly all actives have a fitted effect of over 45% in size
RECQ1 inh-2: RECQ1 helicase inhibition confirmed, round 2 | shares compounds with RECQ1 inh-1 | recombinant RECQ1 DNA unwinding, red fluorescence | Potency, µM (titrated, usually from 119 µM), without a hit: at the top dose activity, negative = inhibition, most hits filed as inhibitors | hit rate 15% among 1,100; further: nearly all actives have a fitted effect of over 50% in size
* = called active by the depositor; i = inactive; ? = inconclusive; . = no result shown; ! = a repeat was not active; [ ] = remark or other dose. Shown is part of a subset that was picked to be rich in hits. Unless noted, the call rests on the fitted dose curve; in most records, active means well fitted curve in the direction sought with a large enough effect; inconclusive means small, poorly fitted or top-dose-only effect, or another doubt; inactive means no such curve, though single readings can be large; an effect the other way counts as inactive or inconclusive. Unless noted, on the % scale 0 is the no-effect control and ±100 the full control effect; potency means the concentration at half of the fitted maximal effect.

SMILES	L3MBTL1 block	RECQ1 inh-1	KAT2A inh	BLM helicase inh	JMJD2E inh	APE1 inh	RECQ1 inh-2	others
COc1ccc2nc(C)cc(Nc3ccc(Cl)c(Cl)c3)c2c1	.	.	-8%	-11%	.	.	.
CCN1C(=O)[C@H]2[C@H]3[C@H](O)[C@H](O)C/C(=N/O[C@@H](C)CN4CCCc5nc(C)c(C)cc54)[C@@H]3CC[C@@H]2C1=O	.	i[11.5 µM]	.	-2%[12.4 µM]	.	-4%[12.4 µM]	.
COc1ccc2[nH]c(=O)c(CN(Cc3ccco3)C(c3nnnn3Cc3ccccc3)C(C)C)cc2c1 (centres undefined)	.	-9%	-19%	-14%	?	-3%	.
CCOc1ccccc1C1N=C(N)Nc2nc3ccccc3n21 (centres undefined)	.	.	-6%	-2%	.	.	.
Cc1ccc(C2=NC(=O)/C(=C/c3cc(O)c(O)c(Br)c3)S2)cc1	.	3.5µM*	?	3.5µM*	13µM*	2µM*	6.3µM*	RECQ1 conf=22µM*
CCCc1cc(=O)[nH]c(SCC(=O)Nc2sccc2C#N)n1	-21%	.	-6%	.	.	-17%	.
CCCSC1=N/C(=C\c2ccc([N+](=O)[O-])o2)C(=O)S1	?	13µM*	?	4%	?	22µM*	?	RECQ1 conf=-5%[114 µM]
O=C1N/C(=N/NC(=O)c2cccc3ccccc23)S/C1=C\c1ccccc1OCc1ccccc1	1%	?	?	-26%	6%	10%	?
Cc1cccc(N2CCN(C(=O)Cc3ccc(-n4c(=O)[nH]c5ccsc5c4=O)cc3)CC2)c1C	-11%	-10%	-2%	2%	?	17%	.	RECQ1 conf=-10%;RECQ1 ADP FP=21%
COC(=O)c1cn(C)c2ccc(S(=O)(=O)N3CCCC3)cc2c1=O	-5%	?	-17%	-2%	-27%	-3%	-31%
CN(C)CCCNS(=O)(=O)c1ccc(NC2CCCCCC2)c([N+](=O)[O-])c1	.	.	-1%	0%	.	-13%	.
O=C(O)C(C(=O)/C=C/c1ccco1)=C1SCCS1	?	?	-11%	-14%	-23%	25µM*	?
CC(C(=O)O)n1nc(-c2ccccc2)c2ccccc21 (centres undefined)	.	.	0%	-4%	.	31%	.
COCCCn1c(=O)/c(=C\c2ccccc2OC(F)F)s/c1=C(/C#N)C(=O)NC(C)C	-1%	?	-1%	-7%	11%	1%	-13%
CCN(CC)S(=O)(=O)c1ccc(NC(=O)CCN2C(=O)C3CC=CCC3C2=O)cc1 (centres undefined)	-1%	.	3%	.	.	30%	.
Cc1cc(C)c(NC(=O)CCS(=O)(=O)c2cc3c(cc2Cl)NC(=O)CO3)c(C)c1	.	.	-12%	1%	.	.	.
Cc1cccc(N2CCN(S(=O)(=O)c3ccc4c(c3)CCN4C(=O)CCC(=O)O)CC2C)c1 (centres undefined)	.	-8%	-2%	-5%	1%	-4%	.	RECQ1 conf=?;RECQ1 ADP FP=?
CC(=O)NC(=S)Nc1ccc(NC(=S)NC(=O)/C=C/c2ccco2)cc1	.	?	-24%	-29%	-29%	?	-19%
CC1=NN(c2ccccc2)C(=O)/C1=C/C=C/c1ccccc1	?	-7%	-7%	-11%	-3%	-1%	.
O=C(CCCn1c(SCC(=O)c2ccc(O)c(O)c2)nc2ccccc2c1=O)NCC1CCCO1 (centres undefined)	?	14µM*	-7%	-15%	8.9µM*	28µM*	11µM*	RECQ1 conf=71µM*;RECQ1 ADP FP=-1%[91.9 µM]
CCNc1ncc2nc(-c3cccs3)c(=O)n(CCc3ccccc3)c2n1	.	28µM*	-8%	-4%	.	-9%	79µM*
C#CCn1c(=NC(=O)c2ccc(S(=O)(=O)N3CCCc4ccccc43)cc2)sc2cc(S(N)(=O)=O)ccc21	-4%	0%	-9%	-4%	?	2%	.	RECQ1 conf=-7%;RECQ1 ADP FP=20%
COc1cccc(NC(=O)CC2SC(=Nc3ccccc3)NC2=O)c1 (centres undefined)	.	-7%	0%	-3%	3%	-3%	.
O=C(COc1ccc2cc(-c3ccccc3)c(=O)oc2c1)NCC1CCC(C(=O)O)CC1 (centres undefined)	.	.	?	0%	.	-12%	.
c1csc(Cc2nn3c(-c4ccncc4)nnc3s2)c1	?	10µM*	-19%	-27%	7%	?	-23%	RECQ1 ADP FP=0%[91.9 µM]
SMILES	L3MBTL1 block	RECQ1 inh-1	KAT2A inh	BLM helicase inh	JMJD2E inh	APE1 inh	RECQ1 inh-2	others
COCCCn1c(=O)/c(=C\c2ccccc2OC(C)C)s/c1=C(/C#N)C(=O)Nc1ccc(C(=O)O)cc1	-9%	?	?	-8%	-8%	-2%	?
CCNc1ccc(Br)cc(C(=O)/C=C/c2ccc3c(c2)OCO3)c1=O	20µM*	?	-4%	-25%	14µM*	?	?
O=C(O)CC(SCC(=O)Nc1ccc(S(=O)(=O)N2CCCC2)cc1)C(=O)O (centres undefined)	7%	i	3%	1%	-10%	-7%	.	RECQ1 conf=2%;RECQ1 ADP FP=-9%
O=c1c(O)c(-c2ccc(O)cc2)oc2cc(O)ccc12	.	i	.	-6%	?	?	.
COc1ccc(CCn2c(=S)[nH]c3cc(C(=O)N4CCOCC4)ccc3c2=O)cc1OC	.	35µM*	-1%	-6%	-5%	17%	-48%
CC(C)(C)n1ncc2c(=O)n(Cc3c(F)ccc(Cl)c3Cl)cnc21	.	.	.	.	.	1%	.
COc1ccc(CNCC(O)(c2ccc(F)cc2)c2ccc(F)cc2)cc1OC	.	.	14%	-6%	.	-16%	.
O=c1oc2cc(O)ccc2cc1-c1ccccc1	.	.	?	1%	.	33%	.
COc1ccc(OC)c(NS(=O)(=O)c2c(C(=O)N3CCCCCC3)c(C)n(C)c2C)c1	.	.	-1%	-3%	.	21%	.
Cc1[nH]c2ccc3ncccc3c2c1C	-21%	-1%	-15%	0%	2%	2%	.
